Assay results taken from PubChem BioAssay AID687016 (The Scripps Research Institute Molecular Screening Center, 2013).
Where “and” joins values, the source holds several entries; their conditions need not be identical. Equal values may be shown once. The whole screen tested about 370,000 compounds, of which about 2,800 (0.76%) were called active. The sample as a whole holds a higher share of actives than the screen did. Unmarked numbers belong to inactive results. No stated cut-off is given here; in the data, active means inhibition above about 21%; inactive means the rest.

target: E3 ubiquitin-protein ligase UHRF1 (Homo sapiens) (UniProt Q96T88); test: UHRF1 methylated DNA binding inhibitors, primary screen, counter-screen for MBD2 inhibitor project, biochemical, TR-FRET, human UHRF1, single concentration (AID 687016); settings: UHRF1 binding to methylated oligo, at 4.4 µM, hits give high values;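 further: UHRF1 SRA domain binding a hemimethylated CpG hairpin DNA probe; 0% = median of test compound wells and 100% = reference inhibitor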
Sequence (Q96T88 whole entry, looked up, the tested form may be a part): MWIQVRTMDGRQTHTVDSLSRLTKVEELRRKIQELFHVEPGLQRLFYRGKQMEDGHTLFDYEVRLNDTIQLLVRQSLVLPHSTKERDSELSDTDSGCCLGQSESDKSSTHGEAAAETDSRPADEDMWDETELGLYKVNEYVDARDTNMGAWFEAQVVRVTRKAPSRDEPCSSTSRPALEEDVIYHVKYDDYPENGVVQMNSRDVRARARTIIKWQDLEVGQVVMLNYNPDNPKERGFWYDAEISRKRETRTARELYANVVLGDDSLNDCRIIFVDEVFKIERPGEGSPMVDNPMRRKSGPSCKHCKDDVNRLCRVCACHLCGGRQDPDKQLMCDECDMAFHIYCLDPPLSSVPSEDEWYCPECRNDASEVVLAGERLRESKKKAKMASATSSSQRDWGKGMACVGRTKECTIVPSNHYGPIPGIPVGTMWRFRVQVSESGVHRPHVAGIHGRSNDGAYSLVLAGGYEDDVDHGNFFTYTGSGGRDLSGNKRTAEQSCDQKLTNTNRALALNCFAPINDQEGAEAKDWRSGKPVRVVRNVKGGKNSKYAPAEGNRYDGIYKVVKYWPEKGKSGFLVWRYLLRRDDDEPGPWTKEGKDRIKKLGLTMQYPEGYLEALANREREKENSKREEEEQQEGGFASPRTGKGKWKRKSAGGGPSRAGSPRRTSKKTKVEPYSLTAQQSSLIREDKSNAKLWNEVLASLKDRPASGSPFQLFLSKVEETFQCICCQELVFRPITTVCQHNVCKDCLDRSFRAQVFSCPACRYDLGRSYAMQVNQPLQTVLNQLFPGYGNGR

Compound | inhibition
CC(C)N(C(=O)Cn1cc(S(=O)(=O)CC(=O)N2CCOCC2)c2ccccc21)C(C)C | 0.05%
O=C(CSCc1ccc(Br)cc1)Nc1ccc(S(=O)(=O)N2CCCCCC2)cc1 | -1.33%
C=CS(=O)(=O)N(Cc1nnn(Cc2ccccc2)c1Br)[C@H](C(=O)OC)C(C)C | 3.67%
CC(CCN1CCC(C(O)(c2ccccc2)c2ccccc2)CC1)Oc1ccc([N+](=O)[O-])cc1Cl (stereo not drawn) | -2.34%
COc1ccc(NC(=O)CSc2nc3ccccc3c(=O)n2C)cc1 | 40.1% (active)
COC(=O)[C@]12C[C@H](CC(=O)NCCCN3CCCC3=O)C(=O)N(CCc3ccc(OC)c(OC)c3)C1=C[C@H](COCc1ccccc1)O[C@@H]2C | -1.34%
Nc1[nH]c(/C=C2/CCCCC2n2[nH]c(=O)n(-c3ccccc3)c2=O)c(Cc2ccccc2)[n+]1Cc1ccccc1 (stereo not drawn) | 15.8%
O=C(CN1CCCc2ccccc21)NCc1ccc(F)cc1 | -2.07%
CCOC(=O)[C@]12CCCC3=C1N(CCC3)C(=O)[C@@H](CC(=O)NCC13CC4CC(CC(C4)C1)C3)C2 | -0.2%
CCOC(=O)CSc1nc(N2CCOCC2)c2c(c1C#N)CC(C(C)C)OC2 (stereo not drawn) | 1.09%
O=C(Nc1cc(Cl)cc(Cl)c1)OCCN1CCCC12CCC(c1ccccc1)CC2 (stereo not drawn) | -2.5%
COc1ccc(Cn2c(=O)cc(C)[nH]c2=S)cc1 | 48.1% (active)
COc1cccc(N(C)C(=O)[C@@H](C)[C@@H](O)c2ccc3ccccc3c2)c1 | -1.4%
Cc1ccc(S(=O)(=O)N(CC(=O)N/N=C/c2ccc(F)cc2)c2cccc3cccnc23)cc1 | 24.1% (active)
Fc1ccc(Br)cc1/C=N/n1cnnc1 | -0.98%
CC(C)(C)C1C/C(=C/c2ccco2)C(=O)/C(=C/c2ccco2)C1 (stereo not drawn) | 99.5% (active)
O=C(O)c1cc(S(=O)(=O)NC2CCCc3ccccc32)ccc1O (stereo not drawn) | 26.4% (active)
Oc1ccc(N2CCN(C(=S)NCc3ccccc3)CC2)cc1 | 40.4% (active)
CC(C)(C)N(Cc1ccccc1)C(=O)c1ccncc1 | 1.02%
O=C1NC(=O)C(c2ccc(Cl)cc2)N1 (stereo not drawn) | 2.25%
CN(C)C(=O)c1cccc(-c2cnc3c(NC=O)cc(-c4ccc(C(=O)N5CCOCC5)cc4)cn23)c1 | -6.57%

Compound | inhibition
CC(C)(COC(=O)Nc1ccccc1)COC(=O)Nc1ccccc1 | -1.28%
Oc1ccc(/C=C/c2c(F)cccc2F)c2cccnc12 | -8.09%
COCC(=O)N(C)C[C@H]1Oc2cc(Br)ccc2S(=O)(=O)N([C@H](C)CO)C[C@H]1C | 0.32%
COc1ccc(C(C)C)cc1-c1ccc2nncn2c1 | 42.2% (active)
C=CCN1C(=O)[C@@H](CC(=O)N2CCN(C(=O)c3ccco3)CC2)[C@]2(C(=O)OC)CCCCC=C12 | 1.46%
COc1ccc(CN(CCN2CCOCC2)C(=O)c2ccc(C)cc2)cc1OC | -0.61%
O=S1(=O)c2c(NCc3ccco3)cccc2Oc2ccccc2CN1Cc1cn(Cc2cccc(C(F)(F)F)c2)nn1 | 3.97%
CCN(CCO)C(=S)Nc1cc(C(=O)OC)ccc1C(=O)OC | 2.08%
O=C(OCC(=O)N1CCN(c2ccccc2)CC1)c1ccc([N+](=O)[O-])s1 | -3.28%
CC(C)(C)OC(=O)NCCc1ccccc1/C=C/S(=O)(=O)NCc1ccc(F)cc1 | 3.54%
CCN(Cc1ccccc1)C(=O)CSc1nc(C)cc2c1C(=O)OC2 | 26% (active)
O=C(COC(=O)Cc1ccc([N+](=O)[O-])cc1)NC1CCCCCC1 | 45.9% (active)
CS(=O)(=O)c1cccc(-c2ccc3nncn3c2)c1 | 4.75%
CC(=O)c1ccc(OCC(=O)N(C)C2CCS(=O)(=O)C2)cc1 (stereo not drawn) | 1.81%
Cc1c(NC(=O)c2c([N+](=O)[O-])cnn2C)c(=O)n(-c2ccccc2)n1C | -1.94%
Cc1ccc(-n2c(SCC(=O)Nc3ccc(S(=O)(=O)Nc4nccs4)cc3)nnc2-c2cccnc2)cc1 | 3.04%
O=C(CN1CCCCC1)Nc1ccccc1C(=O)NC1CC1 | 3.15%
CN(CCO)c1cccc2c1S(=O)(=O)N(Cc1cn(Cc3ccc(C(F)(F)F)cc3)nn1)Cc1ccccc1O2 | 1.05%
CC(=O)Nc1nc2ncccn2c1-c1ccc(C(F)(F)F)cc1 | -2.41%
CCOC(=O)N1CCN(C(=O)C[C@@H]2C(=O)N(CCc3ccc(Cl)cc3)C3=CCCC[C@]32C(=O)OCC)CC1 | -0.31%
Cc1ccccc1NC(=O)COC(=O)c1ccc(Sc2ncn[nH]2)c([N+](=O)[O-])c1 | -0.88%

Compound | inhibition
COC(=O)[C@]12C[C@H](CC(=O)NCCc3ccccc3OC)C(=O)N(Cc3ccco3)C1=C[C@H](C(C)C)O[C@@H]2C1CC1 | 3.75%
Cc1cc(C(F)(F)F)c(C#N)c(SCC(=O)NC2CC2)n1 | 25.8% (active)
COc1cccc(CNC(=O)CNS(=O)(=O)c2ccc3nc(C)sc3c2)c1OC | -1.45%
C=CC1=C(C(=O)O)N2C(=O)[C@@H](NC(=O)/C(=N/OCC(=O)O)c3csc(N)n3)[C@H]2SC1 | 93.7% (active)
COC(=O)CC1CCc2cc(C)cc(C(CC(C)C)NC(=O)[C@H](CC(C)C)NC(=O)OCc3ccccc3)c2O1 (stereo partly drawn) | 4.14%
Cc1cc(C)cc(OCC(=O)NNC(=O)CCN2C(=O)c3ccccc3C2=O)c1 | -0.19%
Cc1cc(C)cc(NC(=O)Cn2cnc3c(nnn3Cc3ccc(F)cc3)c2=O)c1 | 0.23%
Cc1ccc(S(=O)(=O)NC(C)C(=O)NCc2ccc(Cl)cc2)cc1 (stereo not drawn) | 0.66%
Cc1ccccc1CN1CCCCC(NC(=O)Nc2ccccc2F)C1=O (stereo not drawn) | -1.71%
COc1ccc(-c2ccc(CN3C(CC(C)C)C(=O)N(Cc4cn(CC5CCCCC5)nn4)CCS3(=O)=O)cc2)cc1 (stereo not drawn) | 1.54%
CN(CCOc1ccc(CC2SC(=O)NC2=O)cc1)c1ccccn1 (stereo not drawn) | 0.45% and -0.75%
CC(=O)c1ccccc1NC(=O)COC(=O)C1COc2ccccc2O1 (stereo not drawn) | 6.15%
COC(=O)[C@]12C[C@H](CC(=O)NCc3ccccc3)C(=O)N(CCC3=CCCCC3)C1=C[C@H](C(C)C)O[C@@H]2C1CC1 | 3.6%
O=C(COC(=O)c1cc([N+](=O)[O-])ccc1NCc1ccccc1)NC1CCCCC1 | -2.56%
COC(=O)[C@]12C[C@H](CC(=O)NCc3cccc4ccccc34)C(=O)N(CCc3ccc(OC)c(OC)c3)C1=C[C@H](C1CCCC1)O[C@@H]2C | 0%
COc1ccc(CCNC(=O)CSc2nc3c([nH]2)c(=O)n(C)c(=O)n3C)cc1 | -0.65%
Cc1cc([N+](=O)[O-])nn1CC(=O)Nc1ccc(Cc2ccncc2)cc1 | -2.12%
Cn1nccc1/C=N\NC(=O)c1ccc(Cl)cc1 | 4.97%
COCCCN1C(=O)C(CC(=O)NCc2cccs2)CC(C(=O)N2CCOCC2)=C1C (stereo not drawn) | 0.04%
Cc1cccc(NC(=O)CSc2nnc(CCNC(=O)OC(C)(C)C)o2)c1C | 2.63%
COc1ccc([C@H]2OC(=O)C[C@H]2C(=O)N2CCN(c3ccccc3F)CC2)cc1OC | -2.23%

Compound | inhibition
Cc1ccc(-n2c(SCC(=O)Nc3ccc(S(=O)(=O)Nc4nccs4)cc3)nnc2-c2ccccn2)cc1 | 2.8%
COc1ccc(CCn2c(=N)c(C(=O)NCC3CCCO3)cc3c(=O)n4cccc(C)c4nc32)cc1OC (stereo not drawn) | 24.6% (active)
CC1CCN(c2ccc(C(=O)O)cc2NS(=O)(=O)c2ccc(Br)s2)CC1 | -1.98%
Cc1ccc(C(=O)N(Cc2ccccn2)CC2CCCO2)cc1 (stereo not drawn) | 0.72%
O=[N+]([O-])c1ccc(COc2ccccc2CN2CCOCC2)cc1 | -1.96%
C=C1c2c(Cl)ccc(O)c2C(O)=C2C(=O)[C@]3(O)C(O)=C(C(N)=O)C(=O)[C@@H](N(C)C)[C@@H]3[C@@H](O)C12 (stereo partly drawn) | 58.9% (active)
CC[C@@]1(C(=O)OC)N[C@H](CN(C)C(C)=O)[C@@H]2C(=O)N(C)C(=O)[C@@H]21 | 4.65%
CCCN(CCC)C(=S)Nc1cc(C(=O)OC)ccc1C(=O)OC | 20.9% (active)
CC(NC(=S)NC1CCCCC1)C(c1ccccc1)N1CCOCC1 (stereo not drawn) | 0.56%
C=CCN1C(=O)[C@H](CC(=O)N2CCN(C(=O)OCC)CC2)[C@@]2(C(=O)OCC)CCCC=C12 | -2.61%
CCN(CC)C(=O)CC[C@@H]1CC[C@]2(CCCN(S(=O)(=O)C3CCCCC3)C2)O1 | -0.55%
CCN(CC)Cc1nc2sc(C)c(C)c2c(=O)[nH]1 | 2.13%
COc1ccc(S(=O)(=O)n2cnc3ccccc32)c(C)c1 | 1.22%
O=S1(=O)c2c(cccc2N2CC[C@H](O)C2)O[C@@H]2CCN1C2 | 1.23%
Cc1nn(-c2ccccc2)c(-n2cccc2)c1C(=O)O | 1.78%
CC[C@@H](CCC(=O)N(c1ccccc1)c1ccccc1)C1CC1 | 1.36%
COC(=O)C[C@@H]1CC[C@H]2[C@@H](COc3ccc(NS(=O)(=O)CC(F)(F)F)cc3C(=O)N2C)O1 | 1.54%
COc1ccc(N2CCN(CCNS(=O)(=O)c3ccc(C(C)(C)C)cc3)CC2)cc1 | 0.26%
COc1ccc(Cn2cc(COC(=O)N(C)Cc3ccccc3)nn2)cc1 | 1.11%
O=C(CN1CCCCCC1)Nc1ccc(S(=O)(=O)N2CCCCC2)cc1 | 62.1% (active)
